# Data reported in PubChem BioAssay (NCI).
# This is part of a sample that, as a whole, favours compounds with a hit. Of some 83,000 tested, about 20% had one in any assay.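 Plates (96-well) were seeded with cells, treated with compound at one concentration, and incubated for 48 hours before percent growth was determined.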 Calls of active or inactive are those of the source.
# Test system: ACHN renal
# Assay: NCI-60 one-dose screen, 48 h (100 = growth as untreated, 0 = no growth, -100 = all killed)
# Conditions: 10 µM unless noted
# Experimental: Growth inhibition of the ACHN human tumor cell line is measured as a screen for anti-cancer activity. Cells are grown in 96 well plates and exposed to the test compound for 48 hours. Compounds are tested at a single concentration, which is 10^-5 M for most compounds. The reported endpoint is percent growth (GI% or GIPRCNT), where numbers from 0 - 100% represent growth inhibition, and numbers from -100% - 0 represent cell death. For example, a value of 40 represents 60% growth inhibition. A value of 0 means no net growth occurred over the course of the experiment. A value of -40 indicates 40% of cells at the beginning of the experiment died by the end of the experiment. A value of -100 means all cells are dead at the end of the experiment.
# NCI-60 Human Tumor Cell Lines Screen was performed using the standard one-dose NCI protocol, which is described in more detail at https://dtp.cancer.gov/discovery_development/nci-60/default.htm.
# Compounds with GIPRCNT values below 10 were considered active. Activity score was based on GIPRCNT using the following formula: […]
# Score is 0 for GIPRCNT values of 100 or above, 50 for GIPRCNT values of 0, and 100 for GIPRCNT values of -100.
row,SMILES,growth
1,CS(=O)(=O)c1ccc(C(=O)N2N=C(c3ccccc3)CC2c2ccc3c(c2)OCO3)cc1 (stereo not given),107% (inactive)
2,COc1ccc(C(=O)OC2C(OC3C(O)COC(O[C@H]4C[C@H]5[C@@H]6CC=C7C[C@@H](O)CC[C@]7(C)[C@H]6CC[C@]5(C)[C@H]4[C@H](C)C(=O)CCC(C)C)C3OC(N)=O)OCC(O)C2O)cc1 (stereo not given in full),40.5% (inactive)
3,O=C1Nc2ccc(Br)cc2/C1=N/c1nc(-c2ccccc2)cs1,94.8% (inactive)
4,COc1cccc(-c2nc3sccn3c2-c2ccnc(NCCN3CCCNS3(=O)=O)n2)c1,48.4% (inactive)
5,COc1ccc(-c2cc(C(=O)Nc3ccc(C)cc3)nc3[nH]c(=O)sc23)cc1,90.2% (inactive)
6,Oc1c(C(Nc2ccccc2Br)c2ccccc2)ccc2cccnc12 (stereo not given),13.5% (inactive)
7,S=C(Cc1ccccc1)N1CCN(c2ccccc2Cl)CC1,108% (inactive)
8,c1ccc(-c2ccc(-c3ccccc3)[nH]2)cc1,100% (inactive)
9,CN1C(=O)N(C)C2C1NN=c1s/c(=C\c3ccc(Br)cc3)c(=O)n12 (stereo not given),43.2% (inactive)
10,Cc1nn(-c2ccccc2)c2nc3c(nc12)C1=NCCN1C(c1ccc(Cl)cc1)N3 (stereo not given),87.3% (inactive)
11,CCOC(=O)C1=C(C(=O)OCC)N(c2cc(OC)c(OC)c(OC)c2)C(N)=C(C#N)C1c1cc(=O)[nH]c2ccccc12 (stereo not given),97.6% (inactive)
12,CCOC(=O)Nc1ccc2nc(Sc3ccc(Cl)cc3)sc2c1,61.5% (inactive)
13,CCCCCCCOc1cccc(/C=C2\N=C3SCCCN3C2=O)c1,96.4% (inactive)
14,CC(=O)CC(c1ccc([N+](=O)[O-])cc1)c1c(O)c2ccccc2oc1=O (stereo not given),98.1% (inactive)
15,C[C@@H]1CC2C3CCC4=CC(=O)C=C[C@]4(C)[C@@]3(Cl)[C@@H](O)C[C@]2(C)[C@@]1(OC(=O)c1ccco1)C(=O)CCl (stereo not given in full),82.4% (inactive)
16,COc1ccc(/C=C/c2nc(NCCCN(C)C)c3ccccc3n2)cc1,122% (inactive)
17,COc1ccc2c(c1)OC1=C(C(=O)OC1)C2c1cc(OC)c2c(c1)OCCO2 (stereo not given),27.8% (inactive)
18,COc1ccc(C(=O)O)cc1.[Ag],103% (inactive)
19,COc1cc(C2CC(c3ccc(Cl)cc3)=NN2C=O)ccc1Oc1ccnc2cc(Cl)ccc12 (stereo not given),41% (inactive)
20,C=C(c1ccc(C(=O)NCCCn2ccnc2)cc1)c1cc2c(cc1C)C(C)(C)CCC2(C)C,-16.6% (active)

row,SMILES,growth
1,Cc1ccncc1NC=O,115% (inactive)
2,NC(N)=NC1CCCCC1,103% (inactive)
3,COc1cc(CN2CCC(N3CCCC3=O)c3ccccc32)cc(OC)c1OC (stereo not given),91.3% (inactive)
4,C=C1C(=O)O[C@H]2[C@H]1CC/C(COC(=O)NCc1[nH]nc3ccccc13)=C\CC[C@@]1(C)O[C@@H]21,14.4% (inactive)
5,COc1cc([N+](=O)[O-])cc(OC)c1OC,119% (inactive)
6,COc1cc(C2CC(c3cccc(Nc4ccnc5cc(Cl)ccc45)c3)=NN2C=O)cc(OC)c1OC (stereo not given),-6.99% (active)
7,CCN(CC)c1ccc(/C=N/N=C(N)N)cc1,43.6% (inactive)
8,CS(=O)(=O)c1ccc(C(=O)N/N=C/c2cccc3ccccc23)cc1,98.5% (inactive)
9,O=c1c2cc(Cl)ccc2oc2ccc(OCCCCCN3CCCCC3)cc12,94.8% (inactive)
10,Clc1ccc(-c2cnc3c(-c4ccnc(N5CCNCC5)c4)cnn3c2)cc1,-0.355% (active)
11,CC(C)CCSc1nc(-c2ccc(F)cc2)c(C#N)c(N2CCCCC2)n1,91.8% (inactive)
12,COCc1nc(NS(=O)(=O)c2ccc(N)cc2)nc(C)c1Br,102% (inactive)
13,O=C(NCCN1CCCCC1)n1cc(-c2ccncc2)c(-c2ccc(Cl)c(O)c2)n1,57.4% (inactive)
14,COc1ccc(CNc2c3ccccc3nc3ccccc23)cc1F,10.9% (inactive)
15,Cc1c(C(=O)CCl)c(=O)n(-c2ccccc2)n1C,47% (inactive)
16,C#C[C@]1(O)CC[C@H]2[C@@H]3CC=C4c5sc(-c6cccc(Br)c6)nc5CC[C@]4(C)[C@H]3CC[C@@]21C,83.3% (inactive)
17,C[Si](C)(C)C(c1ccccc1)c1ccccc1,93.1% (inactive)
18,O=C(Nc1cccc(Cl)c1)Nc1ccccc1Cl,89.9% (inactive)
19,C=CCOC(=O)C1=C(C)NC2=C(C(=O)CCC2)C1c1ccc(F)cc1 (stereo not given),89.6% (inactive)
20,O=C(/C=C/c1ccccc1)c1c[nH]c2ccccc2c1=O,11.6% (inactive)
